Test results published in PubChem BioAssay (EPA / NIEHS).
Active and inactive are the calls of the source. How the source made its calls: active means hit-call score of the fitted dose curve at least 0.9, where 1 is the maximum; inactive means score below 0.9.

biological target: Signal transducer and activator of transcription 3 (Homo sapiens) (UniProt P40763); experiment: ATG_STAT3_CIS: Attagene CIS-FACTORIAL HepG2 Assay for human Signal Transducer and Activator of Transcription 3 (STAT3) (AID 2282963); conditions: HepG2, Attagene cis-factorial STAT3 reporter transcription; actives raise or lower the signal
Sequence (P40763 whole entry, looked up): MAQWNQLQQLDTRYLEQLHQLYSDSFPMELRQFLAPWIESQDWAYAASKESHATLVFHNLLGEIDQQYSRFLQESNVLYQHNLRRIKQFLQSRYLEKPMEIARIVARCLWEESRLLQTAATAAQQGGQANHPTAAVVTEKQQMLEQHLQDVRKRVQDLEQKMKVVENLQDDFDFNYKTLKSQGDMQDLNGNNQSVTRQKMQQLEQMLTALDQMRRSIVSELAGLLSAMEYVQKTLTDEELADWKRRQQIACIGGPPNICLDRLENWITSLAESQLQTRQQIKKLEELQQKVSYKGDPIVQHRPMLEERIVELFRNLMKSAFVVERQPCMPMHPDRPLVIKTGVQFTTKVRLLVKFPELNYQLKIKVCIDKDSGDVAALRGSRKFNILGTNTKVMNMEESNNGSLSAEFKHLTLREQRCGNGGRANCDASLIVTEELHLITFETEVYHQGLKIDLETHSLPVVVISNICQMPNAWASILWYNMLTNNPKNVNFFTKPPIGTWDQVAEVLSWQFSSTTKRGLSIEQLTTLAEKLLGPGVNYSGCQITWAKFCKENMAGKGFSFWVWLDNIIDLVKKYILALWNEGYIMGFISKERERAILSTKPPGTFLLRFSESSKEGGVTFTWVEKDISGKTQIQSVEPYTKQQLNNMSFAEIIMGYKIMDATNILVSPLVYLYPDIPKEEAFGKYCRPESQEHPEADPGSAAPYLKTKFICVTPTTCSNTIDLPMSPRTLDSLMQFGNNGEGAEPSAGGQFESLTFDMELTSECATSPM
Procedure: ATG_CIS is a cell-based, multiplexed-readout assay that uses HepG2, a human liver cell line, with measurements taken at 24 hours after chemical dosing in a 24-well plate.ATG_STAT3_CIS is one of 52 assay component(s) measured or calculated from the ATG_CIS assay. It is designed to make measurements of mRNA induction, a form of inducible reporter, as detected with fluorescence intensity signals by Reverse transcription polymerase chain reaction (RT-PCR) and Capillary electrophoresis technology.Data from the assay component ATG_STAT3_CIS was analyzed into 1 assay endpoint. This assay endpoint, ATG_STAT3_CIS, was analyzed with bidirectional fitting relative to DMSO as the negative control and baseline of activity. Using a type of inducible reporter, measures of mRNA for gain or loss-of-signal activity can be used to understand the reporter gene at the transcription factor-level as they relate to the gene STAT3. Furthermore, this assay endpoint can be referred to as a primary readout, because this assay has produced multiple assay endpoints where this one serves a reporter gene function. To generalize the intended target to other relatable targets, this assay endpoint is annotated to the dna binding intended target family, where the subfamily is stat protein.
Human liver HepG2 cells are transiently transfected with multiple reporter transcription units (MRTUs) in 6-well plates using FuGene 6 reagent (Roche; 3 ml FuGene/1 mg DNA). The MRTU constructs are regulated by a cis-regulating element (promoter). […] A major difference between the CIS and TRANS system is that in CIS activities of endogenous TFs are measured, whereas the TRANS assay evaluates changes in activities of exogenous, chimeric NR-Gal4 proteins. […] At the end of 24 hour incubation, total RNA was isolated using TriZol reagent (Invitrogen). The isolated RNA is then reverse-transcribed using oligo(dT) primer and Mo-MLV reverse transcriptase (Invitrogen) with DNAse I (Ambion) treatment for 30 min. The one-tenth of the produced cDNA was amplified by PCR using Taq DNA polymerase (Invitrogen) and two reporter sequence-specific primers. The PCR products were fluorescently labeled by primer extension with 6-arboxyfluorescein (6-FAM) 5'-labeled reporter sequence-specific primer (2 min at 95 C, 20 s at 68 C and 10 min at 72 C) and these products were digested with 5U of HpaI (New England Biolabs) for 2h at 37 C. The fragments were purified using Qiaquick PCR columns (Qiagen), analyzed on an ABI 3130xL genetic analyzer (Applied Biosystems) with peak positions identified by using a set of X-rhodamine (ROX)-labeled MapMarker1000 molecular weight standards (BioVentures). The raw capillary electrophoresis data was processed using Attagraph software (Attagene).

Row | Compound | outcome | AC50
1 | Nc1ccc(-c2ccccc2)cc1 | inactive | –
2 | Brc1c(Br)c(Br)c(Oc2c(Br)c(Br)c(Br)c(Br)c2Br)c(Br)c1Br | inactive | –
3 | O=[N+]([O-])c1ccc(Cl)c([N+](=O)[O-])c1 | – | 5.93 µM (active)
4 | C#CCO | inactive | –
5 | COc1nn(C(=O)NS(=O)(=O)c2ccccc2OC(F)(F)F)c(=O)n1C | inactive | –
6 | Nc1nc(N)nc(Cl)n1 | inactive | –
7 | Cc1cc(Cl)ccc1O | inactive | –
8 | CC(=O)CN(CC(C)=O)N=O | inactive | –
9 | NC(=O)c1ccc(N)nc1 | inactive | –
10 | NC(=O)CCl | inactive | –
11 | Cc1cc(Cl)ccc1N | inactive | –
12 | CCCCN(CCCC)C(=S)[S-].CCCCN(CCCC)C(=S)[S-].[Ni+2] | inactive | –
13 | O=C=Nc1ccc(Cl)cc1 | inactive | –
14 | O=S(=O)(c1ccc(Cl)cc1)c1cc(Cl)c(Cl)cc1Cl | inactive | –
15 | CCOP(=O)(OCC)SCCSCC | inactive | –
16 | c1csc(-c2ccc(-c3cccs3)s2)c1 | inactive | –
17 | ClCc1ccccc1Cl | inactive | –
18 | Clc1cccc(Cl)c1 | inactive | –
19 | CC(C)(C#N)N=NC(C)(C)C#N | inactive | –
20 | CC1(C)[C@H](/C=C2\CCSC2=O)[C@@H]1C(=O)OCc1coc(Cc2ccccc2)c1 | inactive | –

Row | Compound | outcome | AC50
21 | Brc1ccc(Oc2c(Br)cc(Br)cc2Br)c(Br)c1 | inactive | –
22 | CCCCCCCCCCCCCCC(Br)C(=O)O (stereo not given) | inactive | –
23 | O=[N+]([O-])c1cc([As](=O)(O)O)ccc1O | inactive | –
24 | CCCCC(CC)C(=O)Cl (stereo not given) | inactive | –
25 | COC(F)(C(F)(F)C(F)(F)F)C(F)(C(F)(F)F)C(F)(F)F (stereo not given) | inactive | –
26 | CCCCCCCCCCCCBr | inactive | –
27 | Cc1cc(-c2cc(C)c(N)c(C)c2)cc(C)c1N | inactive | –
28 | Oc1cc(Cl)c(Cl)cc1Cl | inactive | –
29 | C=CCN=C=S | inactive | –
30 | Oc1cccc(-c2ccccc2)c1 | inactive | –
31 | CCCCC(CC)COC(=O)Cl (stereo not given) | inactive | –
32 | CCOC(=O)Cc1ccccc1 | inactive | –
33 | CCOP(=S)(OCC)O/N=C(\C#N)c1ccccc1 | inactive | –
34 | N#Cc1ccccc1Cl | inactive | –
35 | CCOP(=S)(OCC)SCSc1cc(Cl)ccc1Cl | inactive | –
36 | Nc1c(Oc2ccccc2)cc(O)c2c1C(=O)c1ccccc1C2=O | inactive | –
37 | CCN(CC)C(=O)C(Cl)=C(C)OP(=O)(OC)OC | inactive | –
38 | Cc1ccccc1OP(=O)(Oc1ccccc1)Oc1ccccc1 | inactive | –
39 | CC(C)(c1ccc(O)c(-c2ccccc2)c1)c1ccc(O)c(-c2ccccc2)c1 | inactive | –
40 | CCCCCCCCCCBr | inactive | –
